Results filed as inconclusive are left out. A number with no mark means an inactive call. Calls of active or inactive are those of the source. Calls follow the shape of the dose curve; as a rule, active = well fitted curve in the direction sought with a large enough effect; inconclusive = small, poorly fitted or top-dose-only effect, or another doubt; inactive = no such curve, though single readings can be large; an effect the other way counts as inactive or inconclusive.
Tests used:
[1] = Quantitative High-Throughput drug screen in 47 multiple myeloma cell lines against the NCATS MIPE library collection: KMS12BM_JCRB cell viability assay (AID 1918971); also: nearly all actives have a fitted effect of over 35% in size; also: potency is read from the fitted curve at half-maximal effect
Outline: (§1)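 Inhibition of cell viability is measured here. Each line was plated at 500 cells per well, treated with MIPE 4.0 drugs, kept 48 hours at 37C, then assayed for ATP content by CellTiter-Glo luminescence.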

[2] = Quantitative High-Throughput drug screen in 47 multiple myeloma cell lines against the NCATS MIPE library collection: KMS12PE_JCRB cell viability assay (AID 1918972); also: nearly all actives have a fitted effect of over 30% in size
Outline: as §1

[3] = Quantitative High-Throughput drug screen in 47 multiple myeloma cell lines against the NCATS MIPE library collection: KMS26_JCRB cell viability assay (AID 1918975); also: nearly all actives have a fitted effect of over 45% in size; also: potency is read from the fitted curve at half-maximal effect
Outline: as §1

[4] = Quantitative High-Throughput drug screen in 47 multiple myeloma cell lines against the NCATS MIPE library collection: MMM1_PLB cell viability assay (AID 1918976); also: nearly all actives have a fitted effect of over 35% in size; also: potency is read from the fitted curve at half-maximal effect
Outline: (§2)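 ATP-based luminescence (CellTiter-Glo, 5 min RT incubation) quantified surviving cells following two days' treatment with MIPE 4.0 agents at 37 °C, 5% CO2.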

[5] = Quantitative High-Throughput drug screen in 47 multiple myeloma cell lines against the NCATS MIPE library collection: OCIMY1_PLB cell viability assay (AID 1918979); also: nearly all actives have a fitted effect of over 35% in size; also: potency is read from the fitted curve at half-maximal effect
Outline: as §2

[6] = Quantitative High-Throughput drug screen in 47 multiple myeloma cell lines against the NCATS MIPE library collection: MM1S_ATCC cell viability assay (AID 1918980); also: nearly all actives have a fitted effect of over 45% in size; also: potency is read from the fitted curve at half-maximal effect
Outline: as §2

[7] = Quantitative High-Throughput drug screen in 47 multiple myeloma cell lines against the NCATS MIPE library collection: MM1R_ATCC cell viability assay (AID 1918981); also: nearly all actives have a fitted effect of over 35% in size; also: potency is read from the fitted curve at half-maximal effect
Outline: as §2

[8] = Quantitative High-Throughput drug screen in 47 multiple myeloma cell lines against the NCATS MIPE library collection: SKMM1_PLB cell viability assay (AID 1919863); conditions: SKMM1 myeloma viability, CellTiter-Glo ATP, 48 h; viability: stronger effect = lower value; also: nearly all actives have a fitted effect of over 35% in size; also: potency is read from the fitted curve at half-maximal effect
Outline: as §2

[9] = Quantitative High-Throughput drug screen in 47 multiple myeloma cell lines against the NCATS MIPE library collection: NCIH929_DSMZ cell viability assay (AID 1918978); also: nearly all actives have a fitted effect of over 35% in size; also: potency is read from the fitted curve at half-maximal effect
Outline: as §2

[10] = Quantitative High-Throughput drug screen in 47 multiple myeloma cell lines against the NCATS MIPE library collection: LP1_DSMZ cell viability assay (AID 1918982); also: nearly all actives have a fitted effect of over 35% in size; also: potency is read from the fitted curve at half-maximal effect
Outline: as §2

[11] = Quantitative High-Throughput drug screen in 47 multiple myeloma cell lines against the NCATS MIPE library collection: KMS28PE_JCRB cell viability assay (AID 1918983); also: nearly all actives have a fitted effect of over 35% in size; also: potency is read from the fitted curve at half-maximal effect
Outline: as §2

[12] = Quantitative High-Throughput drug screen in 47 multiple myeloma cell lines against the NCATS MIPE library collection: KMS34_JCRB cell viability assay (AID 1918985); also: nearly all actives have a fitted effect of over 40% in size; also: potency is read from the fitted curve at half-maximal effect
Outline: as §2

[13] = Quantitative High-Throughput drug screen in 47 multiple myeloma cell lines against the NCATS MIPE library collection: OPM1_PLB cell viability assay (AID 1918989); also: nearly all actives have a fitted effect of over 40% in size; also: potency is read from the fitted curve at half-maximal effect
Outline: as §2

[14] = Quantitative High-Throughput drug screen in 47 multiple myeloma cell lines against the NCATS MIPE library collection: KMS20_JCRB cell viability assay (AID 1918973); also: nearly all actives have a fitted effect of over 45% in size; also: potency is read from the fitted curve at half-maximal effect
Outline: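 Luminescent ATP measurement with CellTiter-Glo gives viability, scaled between DMSO-only wells (100%) and media-only wells (0%). Cells, 500 per well, faced library compounds for 48 hours at 37C.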

[15] = Quantitative High-Throughput drug screen in 47 multiple myeloma cell lines against the NCATS MIPE library collection: MOLP8_DSMZ cell viability assay (AID 1918977); also: nearly all actives have a fitted effect of over 45% in size; also: potency is read from the fitted curve at half-maximal effect
Outline: as §2

[16] = Quantitative High-Throughput drug screen in 47 multiple myeloma cell lines against the NCATS MIPE library collection: L363_DSMZ cell viability assay (AID 1918984); conditions: L363 myeloma viability, CellTiter-Glo ATP luminescence, 48 h; viability (% of control): at 45.8 µM (top of the series); also: nearly all actives have a fitted effect of over 40% in size; also: potency is read from the fitted curve at half-maximal effect
Outline: as §2

[17] = Quantitative High-Throughput drug screen in 47 multiple myeloma cell lines against the NCATS MIPE library collection: OCIMY7_PLB cell viability assay (AID 1918987); conditions: OCI-MY7 myeloma viability, CellTiter-Glo ATP, 48 h; viability (% of DMSO): at 45.8 µM (top of the series); also: nearly all actives have a fitted effect of over 65% in size; also: potency is read from the fitted curve at half-maximal effect
Outline: as §2

[18] = Quantitative High-Throughput drug screen in 47 multiple myeloma cell lines against the NCATS MIPE library collection: OCIMY5_PLB cell viability assay (AID 1918988); also: nearly all actives have a fitted effect of over 65% in size; also: potency is read from the fitted curve at half-maximal effect
Outline: as §2

[19] = Quantitative High-Throughput drug screen in 47 multiple myeloma cell lines against the NCATS MIPE library collection: U266_ATCC cell viability assay (AID 1919864); also: nearly all actives have a fitted effect of over 35% in size; also: potency is read from the fitted curve at half-maximal effect
Outline: as §2

SMILES | Potency [1] | Potency [2] | Potency [3] | Potency [4] | Potency [5] | Potency [6] | Potency [7] | viability [8] | Potency [9] | Potency [10] | Potency [11] | Potency [12] | Potency [13] | Potency [14] | Potency [15] | Potency [16] | Potency [17] | Potency [18] | Potency [19] | Potency [8]
CCC(=O)NCC[C@@H]1CCc2ccc3c(c21)CCO3 | inactive | inactive | 6.62 µM (active) | 0.59 µM (active) | inactive | 1.48 µM (active) | inactive | 137% | – | – | – | – | – | – | – | – | – | – | – | –
N[C@@H](CC(=O)N1CCn2c(nnc2C(F)(F)F)C1)Cc1cc(F)c(F)cc1F | inactive | inactive | – | 1.87 µM (active) | inactive | 26.4 µM (active) | inactive | – | inactive | inactive | 9.35 µM (active) | – | – | – | – | – | – | – | – | –
COc1cc(F)c(C(C)C)cc1-c1ccc(C(F)(F)F)cc1CN1C(=O)O[C@H](c2cc(C(F)(F)F)cc(C(F)(F)F)c2)[C@@H]1C | 3.32 µM (active) | inactive | inactive | 1.18 µM (active) | inactive | – | 0.296 µM (active) | – | inactive | 0.662 µM (active) | – | – | – | – | – | – | – | – | – | –
CC(C)(OCc1nn(Cc2ccccc2)c2ccccc12)C(=O)O | 0.418 µM (active) | inactive | 6.62 µM (active) | inactive | inactive | 13.2 µM (active) | – | – | – | – | – | inactive | inactive | – | – | – | – | – | – | –
Clc1ccc(C2(c3ccc(-c4cn[nH]c4)cc3)CCNCC2)cc1 | 23.5 µM (active) | – | 20.9 µM (active) | 1.48 µM (active) | 23.5 µM (active) | 14.8 µM (active) | 10.5 µM (active) | – | 2.96 µM (active) | 23.5 µM (active) | 14.8 µM (active) | – | 2.35 µM (active) | 5.26 µM (active) | 20.9 µM (active) | 2.35 µM (active) | 1.05 µM (active) | 16.6 µM (active) | – | –
CC(C)(CO)[C@@H](O)C(=O)NCCC(=O)O | inactive | inactive | – | – | inactive | inactive | inactive | 102% | inactive | inactive | – | – | inactive | – | inactive | – | inactive | inactive | – | –
CCCCC[C@H](O)C=C[C@H]1[C@H](O)CC(=O)[C@H]1CC=CCCCC(=O)O | 20.9 µM (active) | inactive | – | – | inactive | 20.9 µM (active) | inactive | – | 16.6 µM (active) | inactive | inactive | 0.0148 µM (active) | 18.7 µM (active) | – | 16.6 µM (active) | – | – | – | 18.7 µM (active) | –
COc1ccc(CCN(C)CCCOc2ccc(S(=O)(=O)c3[nH]c4ccccc4c3C(C)C)cc2)cc1OC | 23.5 µM (active) | inactive | – | 9.35 µM (active) | – | 20.9 µM (active) | – | 110% | – | – | 16.6 µM (active) | – | 23.5 µM (active) | – | – | – | – | – | – | –
COc1cc(CNC(=O)CCCCC=CC(C)C)ccc1O | inactive | inactive | – | – | inactive | inactive | inactive | 120% | 18.7 µM (active) | inactive | – | – | inactive | – | – | – | 14.8 µM (active) | inactive | inactive | –
CN(C)CCN(C)C(=O)c1ccc(NC(=O)Nc2ccc(-c3nc(N4CCOCC4)c4ccn(CC(F)(F)F)c4n3)cc2)cc1 | 0.209 µM (active) | – | 0.0526 µM (active) | 0.0296 µM (active) | 7.43 µM (active) | 0.0526 µM (active) | 0.105 µM (active) | – | 0.0083 µM (active) | 0.166 µM (active) | 0.0469 µM (active) | 0.372 µM (active) | 0.0093 µM (active) | 0.0418 µM (active) | 0.0066 µM (active) | – | 3.32 µM (active) | 0.418 µM (active) | – | 0.209 µM (active)
C[C@H](CCC(=O)O)[C@H]1CC[C@H]2[C@H]3[C@@H](CC[C@]12C)[C@@]1(C)CC[C@@H](O)C[C@H]1C[C@@H]3O | inactive | – | inactive | 1.66 µM (active) | inactive | inactive | inactive | – | inactive | 16.6 µM (active) | – | – | inactive | inactive | – | inactive | inactive | – | – | –
CCOC(=O)N1c2ccc(C(F)(F)F)cc2[C@@H](N(Cc2cc(C(F)(F)F)cc(C(F)(F)F)c2)C(=O)OC)C[C@H]1CC | 13.2 µM (active) | – | 3.32 µM (active) | 8.33 µM (active) | 16.6 µM (active) | – | 2.96 µM (active) | – | 8.33 µM (active) | – | – | 5.26 µM (active) | 3.32 µM (active) | inactive | – | inactive | inactive | 4.69 µM (active) | – | –
Cc1cccc(Nc2nc(N[C@@H]3CCCC[C@H]3N)ncc2C(N)=O)c1 | 14.8 µM (active) | – | 20.9 µM (active) | 20.9 µM (active) | 26.4 µM (active) | – | 26.4 µM (active) | – | 6.62 µM (active) | 18.7 µM (active) | – | – | 16.6 µM (active) | 4.69 µM (active) | – | – | 6.62 µM (active) | – | – | 23.5 µM (active)
O=C1NC(=O)C(=Cc2ccc(-c3ccc(F)cc3O)o2)S1 | 37.2 µM (active) | inactive | – | 2.96 µM (active) | inactive | 16.6 µM (active) | – | – | – | – | – | – | 14.8 µM (active) | – | – | 0.833 µM (active) | 3.72 µM (active) | – | – | –
